The full list was thinned out, with hits kept by preference.
ALOX12 inh = inhibitors of human 12S-lipoxygenase ALOX12; actives 1.1% (n = 580,000); purified 12hLO, xylenol orange hydroperoxide absorbance; P18054; Potency, µM (titrated, usually from 108 µM), for inactives: at the top dose activity change, negative = inhibition, hits mostly inhibitors; also: potency is read from the fitted curve at half-maximal effect
Target sequence (P18054 whole entry, looked up): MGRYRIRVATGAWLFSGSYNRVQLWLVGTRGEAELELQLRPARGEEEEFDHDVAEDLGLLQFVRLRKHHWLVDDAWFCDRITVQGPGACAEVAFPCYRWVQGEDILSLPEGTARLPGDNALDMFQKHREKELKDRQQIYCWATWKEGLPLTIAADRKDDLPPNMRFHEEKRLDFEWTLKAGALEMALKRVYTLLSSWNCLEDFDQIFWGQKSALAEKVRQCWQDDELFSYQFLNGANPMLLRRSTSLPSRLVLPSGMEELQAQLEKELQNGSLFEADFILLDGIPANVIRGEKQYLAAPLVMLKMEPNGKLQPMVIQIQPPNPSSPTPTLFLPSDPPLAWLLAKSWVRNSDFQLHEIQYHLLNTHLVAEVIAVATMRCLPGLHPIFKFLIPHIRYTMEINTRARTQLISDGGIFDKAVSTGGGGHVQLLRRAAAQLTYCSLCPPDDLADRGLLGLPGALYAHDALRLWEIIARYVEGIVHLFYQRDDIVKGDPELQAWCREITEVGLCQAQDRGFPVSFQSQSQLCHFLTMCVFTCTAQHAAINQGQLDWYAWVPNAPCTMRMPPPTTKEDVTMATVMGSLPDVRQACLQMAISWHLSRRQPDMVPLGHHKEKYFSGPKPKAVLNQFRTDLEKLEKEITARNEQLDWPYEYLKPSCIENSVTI
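Purified human 12hLO (150 nM final) in 25 mM Hepes, 0.01% Triton X-100, pH 7.0 was preincubated 15 min at room temperature with compound. Then 40 uM arachidonic acid was added, 30 min. Hydroperoxide was read by Fe-XO absorbance ratio 573/405 nm.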
IL1B secr inh = inhibitors of inflammasome signaling (IL-1 beta secretion) | actives 4.7% (n = 360,000) | activity change, % at 57.5 µM | THP-1 LPS/ATP IL-1B secretion, AlphaLISA, 16 h; hits give low values; in the data active = activity change below about -50%; inconclusive = mostly about -30% to -49%
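THP-1 cells pretreated 1 hr with compounds (up to 57.5 uM final), then stimulated with LPS (250 ng/mL final) plus ATP (1.25 mM final); secreted IL-1B measured by AlphaLISA after 16 hr, decreased signal indicating inhibition.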
HT1080 IDH1KD tx = HT-1080 IDH1 knockdown cell toxicity (counter line); HT-1080 IDH1 knockdown viability, ATP luminescence, 48 h; Potency, µM (doses to about 46.1 µM), without a hit: at the highest dose activity, negative = toxicity, usual class: cytotoxic; actives 2% (n = 360,000); AID 686971;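 also: potency is read from the fitted curve at half-maximal effect; 0% = DMSO wells and -100% = cell-free medium wells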
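After a 2 h attachment period, IDH1KD HT-1080 cells took pin-transferred compound for 48 h at 37 °C; ATP-based luminescence after 10 min room-temperature reagent incubation reported viability.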
DT40 TDP1 no CPT = qHTS for Inhibitors of human tyrosyl-DNA phosphodiesterase 1 (TDP1): qHTS in cells in absence of CPT | actives 15% (n = 420,000) | DT40 Tdp1-/- hTDP1 cells, no CPT, ATP luminescence, 48 h | Potency, µM (top dose mostly 46.2 µM), for inactives: top-dose activity change, negative = growth inhibition, hits mostly inhibitors; also: potency is read from the fitted curve at half-maximal effect; nearly all actives have a fitted effect of over 55% in size
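Chicken DT40 Tdp1-/- cells stably complemented with human TDP1 were seeded at 400 cells/well with DMSO in place of 20 nM camptothecin. After compound pinning, cells grew at least 48 hr at 37 °C; viability read by CellTiter-Glo luminescence.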
TDP1 cell CPT = DT40-hTDP1 cell growth loss with CPT. actives 12% (n = 420,000). chicken DT40 Tdp1-/-;hTDP1 cells + 20 nM CPT, ATP luminescence, 48 h. Potency, µM (series often up to 46.2 µM), for the others: top-dose activity change, negative = growth inhibition, usual class: inhibitors; also: potency is read from the fitted curve at half-maximal effect; nearly all actives have a fitted effect of over 55% in size
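Cell growth measured by CellTiter-Glo luminescence after a minimum 48 h, 37 C compound exposure with 20 nM CPT in Tdp1-knockout DT40 cells stably expressing hTDP1, seeded 400/well; qHTS titration format.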
HT1080-NT tox = kills 2HG-producing HT-1080-NT fibrosarcoma cells; Potency, µM (doses to about 46.1 µM), without a hit: at the highest dose activity, negative = less viability, most hits filed as cytotoxic; HT-1080-NT fibrosarcoma viability, CellTiter-Glo ATP luminescence, 48 h; actives 1.6% (n = 360,000); AID 686970;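 also: NT is the 2HG producing partner of a matched IDH1 knockdown line; potency is read from the fitted curve at half-maximal effect; 0% = DMSO-treated cells and -100% = media-only wells without cells; nearly all actives have a fitted effect of over 55% in size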
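HT-1080-NT; 750 cells/well; 5% FBS RPMI; 48 h compound, 37 degrees C; CellTiter-Glo luminescence; curve fitting and curve-class assignment.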
Active calls of the source: *; ? = inconclusive; · = no result shown; [ ] = dose if it differs, or a comment. Unless noted, calls follow the shape of the dose curve; as a rule, active = well fitted curve in the direction sought with a large enough effect; inconclusive = small, poorly fitted or top-dose-only effect, or another doubt; inactive = no such curve, though single readings can be large; an effect the other way counts as inactive or inconclusive. Unless noted, % is scaled to controls: 0 for no effect and ±100 for the full control effect.

SMILES	ALOX12 inh	IL1B secr inh	HT1080 IDH1KD tx	DT40 TDP1 no CPT	TDP1 cell CPT	HT1080-NT tox
NC(=O)c1ccc(CN2CCC(c3nc4cc(Cl)ccc4o3)CC2)cc1	40%	·	·	·	·	·
COc1ccc(S(=O)(=O)N2CCc3nc4cc(-c5ccccc5)[nH]n4c(=O)c3C2)cc1	20%	·	·	·	·	·
Cc1ccc(C)c(Cn2c3ccccc3c3cnn(CC(=O)N4CCCCC4)c(=O)c32)c1	-24%	·	·	-3%	?	·
CN(C)C1=NC[C@H](Cc2ccccc2)N1CCc1cccc(F)c1	-7%	-3	-6%	?	?	1%
CN(c1ccccc1)S(=O)(=O)c1ccc(Cl)c(C(=O)Nc2nc3ccccc3[nH]2)c1	5%	?	?	15µM*	15µM*	-21%
CCCCNc1c(CCc2ccccc2)nc2nc(C)cc(C)n12	-30%	-3	-11%	?	18µM*	-16%
CC(=O)Nc1ccc(/C=C/c2ccnc3ccccc23)cc1[N+](=O)[O-]	·	·	·	?	1.4µM*	·
COC(=O)C[C@H]1c2cc(C(F)(F)F)ccc2S(=O)(=O)N1C1CCCCC1	17%	5	6%	?	?	14%
C[C@H]1C=C(C(=O)NCc2nc3ccccc3[nH]2)O[C@@H](OCc2ccc(CO)cc2)C1	8%	-15	-3%	-17%	-21%	-18%
CCCCc1c(O)nc(SCC(=O)c2ccccc2)n(-c2ccccc2OC)c1=O	?	·	18%	8.2µM*	-9%	6%
Cc1ccc(C(=O)N(Cc2nc3ccccc3c(=O)[nH]2)C2CCCC2)cc1	-30%	-22	?	?	13µM*	-9%
Cc1ccc(Cl)cc1Nc1ncncc1-c1nc(-c2ccccc2)no1	43%	·	·	·	·	·
O=C(Nc1ccc([C@H]2OCC(=O)N(C3CCOCC3)[C@@H]2CO)cc1)c1ccc(C(F)(F)F)cc1	45%	·	·	·	·	·
Cc1occc1C(=O)N/N=C/C(Br)=C/c1ccccc1	-5%	-78*	-30%	12µM*	9.2µM*	-12%
CCOc1ccc(NS(=O)(=O)c2cc(NC(=O)C3CC3)ccc2C)cc1Br	-22%	-71*	-16%	21µM*	?	-3%
CN(C)c1ccc(/C=C/c2nc3ccccc3s2)c(Cl)c1	·	·	·	14µM*	?	·
CCc1ccc(OCC(O)Cn2cnc3ccc(Cl)cc3c2=O)cc1 (configuration not stated)	48%	·	·	·	·	·
CCOC(=O)c1ccc2c(c1)nc(C1CCN(S(=O)(=O)c3cccs3)CC1)n2CC	-9%	-79*	?	?	15µM*	?
COc1ccc(N2CCN(C(=O)Cn3cnc4sc(C)c(S(=O)(=O)N5CCC(C)CC5)c4c3=O)CC2)cc1	-24%	·	·	23µM*	?	·
Cc1nc(-c2c3n(c(=O)n(Cc4cccc(F)c4)c2=O)CCCCC3)no1	12%	·	·	·	·	·
COc1ccc(NC(=O)c2cccc(NC(=O)c3ccccc3)c2)c(OC)c1	74%	-5	-20%	?	-12%	-2%
O=C(Nc1ccccc1C(=O)N1CCCC1)c1cnc2ccccc2n1	-3%	·	·	·	·	·
CCOc1ccc(-n2nc3ccc(NC(=O)c4ccc5c(c4)OCCO5)cc3n2)cc1	?	-6	20%	5.8µM*	3.3µM*	6%
COc1ccc(CCNC(=O)C(NC(=O)OCc2ccccc2)C(C)C)cc1OC (configuration not stated)	375%	-8	-10%	-19%	4%	-4%
COc1cc(/C=N/NC(=S)Nc2cccc(Cl)c2C)ccc1OCC(=O)N1CC(C)OC(C)C1 (configuration not stated)	45µM*	-26	-16%	15µM*	15µM*	-1%
SMILES	ALOX12 inh	IL1B secr inh	HT1080 IDH1KD tx	DT40 TDP1 no CPT	TDP1 cell CPT	HT1080-NT tox
Cc1ccc(-n2c(-c3ccc(Br)cc3)c[n+]3c2CCc2ccc4cccnc4c2-3)cc1	?	-105*	4µM*	0.29µM*	0.29µM*	?
COc1cc(/C=N/NC(=O)c2sc3nc(C)cc(C)c3c2N)ccc1O	134%	-89*	?	3.3µM*	?	?
CC(NC(=O)NC(=O)c1cccc(Cl)c1)c1ccccc1 (configuration not stated)	0%	14	4%	?	13µM*	0%
COCCCNC(=O)C(NC(=O)c1ccccc1)C1CCN(C(=O)c2ccccc2F)CC1 (configuration not stated)	28%	·	·	·	·	·
CC1=C(C(=O)N2CCOCC2)CC(CC(=O)NC2CCCCC2)C(=O)N1Cc1ccc(C(C)(C)C)cc1 (configuration not stated)	0%	-13	-3%	21µM*	?	17%
COc1cc(OC)c(/C=C/c2c3ccccc3cc[n+]2C)c(OC)c1	·	·	·	0.089µM*	0.32µM*	·
COc1cccc(Cn2c(=O)c(-c3cccc(F)c3)nc3cncnc32)c1	-6%	·	·	?	?	·
O=C1OC2(CN1CCOc1ccccc1)CN(C(=O)c1ccc(Oc3ccccc3)cc1)C2	8%	·	·	·	·	·
Cc1noc([C@@H]2CN(Cc3ccc4c(c3)CCO4)C[C@H]2CO)n1	13%	·	·	·	·	·
COC(=O)C1CCN(C(=O)COC(=O)CNC(=O)c2ccc(Cl)cc2Cl)CC1	1%	19	0%	?	20%	-2%
CCOC(=O)C1=C(C)NC(C)=C(C(=O)OCC)C1c1cccc([N+](=O)[O-])c1	?	-2	-29%	23µM*	?	-2%
Cc1cc(F)ccc1NC(=O)C1CSC2(C)CCC(=O)N12 (configuration not stated)	-14%	-5	3%	-7%	-5%	-1%
COc1ccccc1-n1c(=O)c2c3c(sc2n(Cc2ccccc2F)c1=O)CN(C(C)=O)CC3	?	·	·	-9%	-22%	·
Cn1cc(C[C@H](NC(=O)OC(C)(C)C)C(=O)N[C@@H](CO)Cc2ccccc2)c2ccccc21	0%	-6	0%	?	18µM*	-7%
COc1ccc(/C=C2\SC(=S)N(NS(=O)(=O)c3ccc(C)cc3)C2=O)c(OC)c1	?	1	-8%	-25%	6%	4%
O=C(Nc1cccc(-c2csc(Nc3cccc(C(F)(F)F)c3)n2)c1)c1ccccc1	-2%	4	?	?	?	-20%
